Bioassay records deposited in PubChem BioAssay by several laboratories.
BoNT-A LC inh2: BoNT/A light chain protease inhibitors, primary screen, biochemical, flow cytometry, MLPCN library; inhibition, % at 10 µM; 0.17% of 360,000 active; multiplex microsphere protease substrate cleavage; note: plate controls were buffer without enzyme for full effect and enzyme alone for no effect
Bead autofluor: counter-screen for toxin protease inhibitors: compound fluorescence; compound autofluorescence counterscreen, microsphere flow cytometry; stronger effect = higher value; fluorescence intensity (test concentration not listed); 3.1% of 360,000 active; AID 624483; in the data active = fluorescence intensity above about 16000; inconclusive = no clear call, values can overlap the other calls
TcdB GH inh: TcdB glycohydrolase inhibitors, primary screen, biochemical, single point, plate reader; Toxin B (Clostridioides difficile), P18177; TcdB glycohydrolase enzymatic assay; inhibition, % at 9.99 µM; 0.24% of 350,000 active; in the data active = inhibition above about 10%
BoNT-F LC inh: BoNT/F light chain protease inhibitors, primary screen, biochemical, flow cytometry, MLPCN library; Multiplex microsphere protease cleavage assay; inhibition, % at 10 µM; Botulinum neurotoxin type F light chain protease (Clostridium botulinum); 0.22% of 360,000 active; in the data active = inhibition above about 35%, passing the limit was not always enough; inconclusive = no clear call, values can overlap the other calls; note: plate controls were buffer without enzyme for full effect and enzyme alone for no effect
Anthrax LF inh2: Bacillus anthracis LF protease inhibitors, primary screen, biochemical, multiplex microsphere, MLPCN library. inhibition, % at 10 µM. AID 588501, 2011. multiplex microsphere protease cleavage assay. 0.12% of 360,000 active; note: plate controls were buffer without enzyme for full effect and enzyme alone for no effect
* = called active by the depositor; ? = inconclusive; nt = no result shown. Many of the other results were omitted from the sample, so hits are more common in it than they were. Cut-off read from the data, not from the text of the source, unless noted: active = inhibition above about 30%; inconclusive = no clear call, values can overlap the other calls; inactive = below that.

SMILES	BoNT-A LC inh2	Bead autofluor	TcdB GH inh	BoNT-F LC inh	Anthrax LF inh2
COc1cc(OC)cc(C(=O)Nc2cc(C)on2)c1	-2.4	3542	0.6	-21.6	-10.2
Cc1ccc(-c2ccc([C@H]3[C@@H](CO)N4C(=O)CN(C(=O)c5cccnc5)C[C@H]34)cc2)cc1	nt	nt	-0.5	nt	nt
COC(=O)c1cn(-c2ccc(F)cc2)c(=O)c2ccccc12	2.1	4520	2.9	7.1	3.3
Cc1cccc(C(=O)Nc2ccc(Cl)cc2C(=O)c2ccccc2)c1	?	20672*	nt	-2.4	-5.1
CCCCOc1cccc(-c2cc(C(=O)NNC(=S)NCC)c3ccccc3n2)c1	-0.7	19871*	nt	-2.3	1.2
COc1cc(C(=S)N2CCCCC2)ccc1O	-0.4	7223	nt	-7.6	-4.3
C=C(C)CSc1nc2nc(C)c(Br)cc2[nH]1	-0.2	22023*	nt	-1.4	0.9
COC(=O)c1ccc(NC(=S)Nc2ccc(O)cc2)cc1	1.0	4405	10.1*	1.7	-9.9
CCN(CC)S(=O)(=O)c1cccc(-c2nnc(SCC(=O)NC3CCCC3)n2N)c1	-2.9	20557*	nt	-5.5	-3.2
COc1ccc(CN2CCCC(C(=O)N3CCCCC3)C2)c(OC)c1 (stereo unspecified)	-0.5	3846	nt	2.0	-16.8
Cc1noc(C)c1S(=O)(=O)N(C)C[C@H]1OCCCC[C@@H](C)Oc2ccc(NC(=O)Nc3ccc(C(F)(F)F)cc3)cc2C(=O)N([C@@H](C)CO)C[C@@H]1C	nt	nt	1.8	nt	nt
CC1CN(S(=O)(=O)c2ccccc2)CC(C)O1 (stereo unspecified)	?	23507*	0.7	0.4	0.4
CCOC(=O)N1CCN(C(=S)Nc2cccc(C)c2)CC1	-1.8	23824*	nt	-4.4	-13.0
N#Cc1ccccc1/C=N/Nc1nc(-c2ccccc2)c2cc(Cl)ccc2n1	1.0	3917	3.5	6.0	-1.2
CCn1nc(C)c(NC(=O)/C=C/c2cnn(C)c2)c1C	8.8	19664*	nt	10.0	-9.1
Brc1cnc(N2CCCC2)nc1N1CCOCC1	?	21599*	nt	-0.3	0.2
Cc1cccc(N(C)S(=O)(=O)c2ccc3c(c2)NC(=O)CC(=O)N3)c1	0.2	4510	2.0	-0.5	3.0
c1ccc(-c2oc3ncnc(NCCCN4CCOCC4)c3c2-c2ccccc2)cc1	-3.4	26085*	nt	-6.5	-3.5
Clc1ccccc1CSc1cc2c(nn1)-c1ccccc1CC2	-0.6	2802	nt	-7.3	-1.1
CC(C)NC(=S)NC1(C)CCS(=O)(=O)C1 (stereo unspecified)	0.0	1954	nt	2.4	-0.7
CN1CCN(c2nc3nonc3nc2N2CCN(C)CC2)CC1	-0.6	3344	nt	-2.7	-1.8
COc1ccc(CCNC(=O)Cn2c(=O)n(CCCC(=O)NCc3ccco3)c(=O)c3sccc32)cc1OC	-0.6	5088	0.9	-2.3	-3.1
C/C=C/c1c(F)c(F)c(Oc2ccc(C(=O)O)cc2)c(F)c1F	2.9	21781*	nt	2.3	-7.0
CC(C)NC(=O)N(C)C[C@H]1Oc2cc(C#CCN(C)C)ccc2S(=O)(=O)N([C@H](C)CO)C[C@H]1C	nt	nt	0.5	nt	nt
C[C@H]1CN([C@@H](C)CO)S(=O)(=O)c2ccc(-c3cccc(C#N)c3)cc2O[C@H]1CN(C)C(=O)c1cccnc1	nt	nt	0.7	nt	nt
SMILES	BoNT-A LC inh2	Bead autofluor	TcdB GH inh	BoNT-F LC inh	Anthrax LF inh2
COC(=O)c1sc(N)c(C(=O)OC)c1COC(=O)c1c(C)noc1C	5.5	20148*	nt	10.3	-6.2
O=C(O)c1ccccc1NC(=O)N1C[C@H]2C[C@@H](C1)c1cccc(=O)n1C2	-0.2	5311	14.7*	-1.0	6.2
CCC(=O)N(C)C[C@@H]1Oc2cc(-c3ccccc3C)ccc2S(=O)(=O)N([C@@H](C)CO)C[C@H]1C	nt	nt	1.0	nt	nt
CC(C)CC(=O)c1c[nH]c(C(=O)NCCCn2ccnc2)c1	1.4	19657*	nt	1.7	-2.3
COc1cccc(C(=O)Cn2c(N3CCCCC3)nc3c2c(=O)n(C)c(=O)n3C)c1	2.9	15156	nt	2.6	-2.8
CCn1c(SCC(=O)Nc2ccccc2C(=O)OC)nnc1-c1ccc(N)cc1	-0.1	23878*	nt	-2.1	0.7
